The record followed here is PubChem BioAssay AID463173 (ICCB-Longwood Screening Facility, Harvard Medical School, 2010).

Out of some 52,000 compounds screened, about 4,300 (8.3%) were called active. Rule as the data show it: active = survival mostly below about 52% (no sharp cut-off); inactive = mostly above about 56%. Shown is part of a subset that was picked to be rich in actives.

In the test the test system is DeltatarO mutant. Nature of the test: growth inhibition of S. aureus wild type versus tarO mutant, primary screen, teichoic acid synthesis inhibitors, RN4220, OD600 (AID 463173). As to conditions: OD600, 18 h, stronger effect = lower value, screened at 18.75 µg/mL (by protocol).
Consider `COc1cc(Cl)c(S(=O)(=O)N2CCN(c3c(C)cccc3C)CC2)cc1Cl`, for which the survival is 69% (inactive). For `CCN(CC)S(=O)(=O)c1cccc(C(=O)NCc2ccccc2)c1`, the survival was 49% (inactive). Consider `CCOC(=O)Cc1cc(=O)[nH]c(/N=C(\N)Nc2ccc3ccccc3c2)n1`, for which the survival was 98% (inactive). Under `CCOC(=O)c1[nH]c(C)c(CCC(=O)Nc2ccccc2C(=O)OC)c1C` stands 77% (inactive). On to `COc1cccc(C(=O)c2cn(CC(=O)Nc3ccc4c(c3)OCCO4)c3nc(C)ccc3c2=O)c1`, for which the survival was 68% (inactive). `O=C(CN1CCC(n2nnc3cc(C(F)(F)F)ccc32)CC1)Nc1ccc(N2CCCC2)cc1`: the survival was 86% (inactive).

On to `CC(C)c1cc(C(=O)NC(C)c2ccccc2)no1` (configuration not stated), for which the survival is 50% (inactive). On to `CC1=C(c2ccc(Cl)cc2)S(=O)(=O)N=C1N1CCN(c2cccc(C(F)(F)F)c2)CC1`, for which the survival is 71% (inactive). Turning to `CNc1oc(/C=C/c2cc(OC)c(OC)c(OC)c2)nc1C#N`, the survival is 69% (inactive).

`Cc1cc(NC(=O)c2cccs2)cc(-c2nc3cc(Cl)ccc3o2)c1O`: the survival was 79% (inactive). With `CCc1nc(SC)ncc1C(=O)NCc1cccc(Br)c1`, the survival was 89% (inactive). Turning to `Cc1cc(C)cc(NC(=O)CSc2nccn2C2CCCC2)c1`, the survival is 94% (inactive). `CCOc1ccccc1-n1nnc(-c2nc(-c3ccccc3C)no2)c1C`: the survival is 96% (inactive). For `Cc1ccc(NC(=O)N(Cc2cn(C)c3ccccc23)C2CCCCC2)cc1C`, the survival was -13% (active). Consider `Cn1c(=O)c2c(nc(Oc3ccc(C#N)cc3)n2Cc2ccc(Cl)cc2Cl)n(C)c1=O`, for which the survival is 106% (inactive).

As for `Cc1ccccc1OCCSc1nc2ccc(NC(=O)c3ccco3)cc2s1`, the survival is 25% (active).

`CS(=O)(=O)c1ncc(N(Cc2ccco2)Cc2cccs2)c(C(=O)Nc2ccccc2F)n1`: the survival was 41% (active). With `O=C(Nc1ccccc1Cl)c1cc2c(-c3ccccc3)nn(-c3ccccc3)c2s1`, the survival was 56% (inactive). Under `Cc1ccc(-n2nc(C(=O)NC(C)C)c(=O)n(C)c2=O)cc1` stands 78% (inactive). Regarding `CCC(C(=O)N1CCN(c2ccc(OC)cc2)CC1)n1nc(C)n2c(cc3occc32)c1=O` (configuration not stated), the survival is 117% (inactive). For `COc1ccc(-c2nc(S(=O)(=O)c3ccccc3)c(N3CCCCC3)o2)cc1`, the survival is 74% (inactive). With `COc1cccc(-n2c(-c3ccccc3F)nc3c(cnn3-c3ccc(C)cc3)c2=O)c1`, the survival is 75% (inactive). On to `COc1cc(C(=O)N(Cc2ccc(N(C)C)cc2)CC2CCCO2)cc(OC)c1OC` (configuration not stated), for which the survival was 47% (active). As for `Cc1ccc(CN2CCSc3ccc(C(=O)Nc4ccc(C)cc4)cc32)cc1`, the survival is 105% (inactive). As for `O/N=C1\CCCc2nnc3c(c21)CCCC3`, the survival was 101% (inactive). With `CCn1c(CNC(=O)C(OC)c2ccccc2)nnc1SC` (configuration not stated), the survival was 87% (inactive). For `CCOC(=O)N1CCC(NC(=O)c2ccc3c(c2)N(Cc2ccccc2)C(=O)c2ccccc2S3(=O)=O)CC1`, the survival was 52% (inactive). Under `N#Cc1c(-n2ncnc2-c2ccc(Br)cc2)sc2c1CCCCC2` stands 2% (active). For `O=C1CCCCCN1Sc1ccccc1`, the survival was 48% (active). On to `Cc1cccc(N2CCN(C3(c4ccccc4)C(=O)c4ccccc4C3=O)CC2)c1C`, for which the survival is 79% (inactive).

With `Cc1cccn2c(=O)c(C(=O)NCCc3ccc(Cl)cc3)cnc12`, the survival was 83% (inactive).

With `CC(=O)c1ccc(NC(=O)c2nc3ccccc3n(C)c2=O)cc1`, the survival was 80% (inactive). Turning to `CCOc1ccc(NC(=O)c2c(NC(=O)c3cccc(C)c3)sc3c2CCC3)cc1`, the survival was 160% (inactive). On to `COCCCNC(=O)Cn1nc(N2CCN(c3ccccc3)CC2)ccc1=O`, for which the survival is 91% (inactive). Regarding `CSc1nc2sc3c(c2c(=O)n1Cc1ccccc1)CCC(C(C)(C)C)C3` (configuration not stated), the survival was 114% (inactive). Under `Cc1nn(-c2ccccc2)c(-n2cccc2)c1C(=O)NCc1ccccc1Cl` stands 2% (active); under `CCN1CCN(c2cc(C)c3cc(NC(=O)c4ccc(OC)c(OC)c4)ccc3n2)CC1`, 44% (active); under `COc1ccc(CC(=O)N2CC(=O)Nc3ccc(Br)cc3C2c2ccc(F)cc2)cc1OC` (configuration not stated), 175% (inactive). As to `Cc1cccc(C)c1OCCn1c(C2CC(=O)N(Cc3ccc(F)cc3)C2)nc2ccccc21` (configuration not stated), the survival was 4% (active). For `CC(C)C(OC(=O)c1cc2occc2n1C(C)C)C(=O)NCC1CCCO1` (configuration not stated), the survival is 67% (inactive). With `CCOc1ccc(N(CC)C(=O)c2cc3c(s2)-c2ccc(Cl)cc2SC3)cc1` the figure was 81% (inactive); with `CN1CCN(C(CNC(=O)C(=O)Nc2ccccc2C#N)c2ccc3c(c2)OCO3)CC1` (configuration not stated), 73% (inactive); with `CC1CCC(NC(=O)c2ccc3c(c2)N(Cc2ccccc2)C(=O)c2ccccc2S3=O)CC1` (configuration not stated), 104% (inactive). Under `Cc1ccc(C)c(NC(=O)CCc2nc(-c3ccc(C(C)(C)C)cc3)no2)c1` stands 69% (inactive). Under `CCN(CC)S(=O)(=O)c1nnc(NC(=O)COc2ccc(C)cc2)s1` stands 88% (inactive); under `CCN(CC)CCN(C(=O)c1ccco1)c1nc2c(C)c(C)ccc2s1`, 77% (inactive). With `CC(Cc1ccccc1)N=C1NS(=O)(=O)c2ccccc21` (configuration not stated), the survival was 81% (inactive). Regarding `CCN(CC)CCCNC(=O)Cn1ncc2c3ccccc3n(Cc3ccccc3)c2c1=O`, the survival was 95% (inactive). Regarding `O=C(Nc1c2c(nn1-c1ccc(Cl)cc1)CS(=O)(=O)C2)c1cccc(Cl)c1`, the survival was 71% (inactive). Under `COCCn1c(SCC(=O)c2ccccc2)nc2cc(C(=O)NC3CCCC3)ccc2c1=O` stands 87% (inactive); under `Cc1ccc(-c2ccc(CCC(=O)O)n2-c2ccc(C)c(Cl)c2)cc1`, 42% (inactive).

Consider `CCOC(=O)CN(Cc1ccccc1)C(C(=O)NC1CCCCC1)c1ccc(OC)cc1` (configuration not stated), for which the survival is 20% (active). With `CCOc1ccc(CNC(=O)CCC(=O)N2Cc3ccccc3Oc3ncccc32)cc1`, the survival is 32% (active). Under `Cc1ccc(-n2ncc3c(NCc4ccccc4)ncnc32)cc1Cl` stands -4% (active); under `COc1cc(CN(C(=O)c2ccc(C)cc2)c2ccccn2)cc(OC)c1OC`, 78% (inactive); under `Cc1ccc(Sc2ccc(N3CCC(C(=O)Nc4ccc(Cl)cc4)CC3)nn2)cc1`, 72% (inactive).

Consider `COc1ccc(-c2nc3ccccc3s2)cc1NC(=O)c1ccccc1F`, for which the survival is 151% (inactive). As for `COc1ccccc1-c1nc2cc(NC(=O)c3ccccc3Cl)ccc2o1`, the survival was 61% (inactive). For `CCCSc1ncc(Cl)c(C(=O)Nc2ccc(OC)cc2OC)n1`, the survival is 46% (active). Under `COc1ccc(S(=O)(=O)N2CCN(S(=O)(=O)c3ccccc3)CC2)cc1` stands 87% (inactive); under `CCN(c1ccccc1)S(=O)(=O)c1nnc(NC(=O)C(C)Oc2ccccc2)s1` (configuration not stated), 43% (inactive); under `CCn1c(C(=O)Nc2ccc(C)cc2C)cc2sc(Cl)cc21`, 58% (inactive). On to `Cc1ccc(C(=O)N2CCc3cc(CNC(=O)COc4ccccc4)ccc32)cc1`, for which the survival is 89% (inactive). Take `O=C(C1CCN(c2nc3ccccc3[nH]2)CC1)N1CCN(c2cccc(Cl)c2)CC1`: the survival is 8% (active). As for `CNC(=O)C1CCC(Cn2c(=O)c3sccc3n(CC(=O)Nc3cc(C)cc(C)c3)c2=O)CC1` (configuration not stated), the survival is 70% (inactive). As for `Cc1ccccc1C(=O)Nc1cccc(C(=O)OCc2cc(=O)n3c4c(sc3n2)CCCC4)c1`, the survival was 46% (active). `CCc1nnc2c3ccccc3nc(Nc3ccc(F)cc3C)n12`: the survival is 39% (active). For the compound `COC(=O)c1ccc([C@@H]2Nc3c(C)cc(C)cc3[C@@H]3C=CC[C@@H]32)cc1`, the survival is 51% (active).

Take `CCOC(=O)c1c(C)oc2ccc(OCC(N)=O)cc12`: the survival was 100% (inactive). Under `Cc1[nH]c2ccc(-c3nnc(SCC(=O)N4c5ccccc5CCc5ccccc54)o3)cc2c1C` stands 89% (inactive); under `O=C(O)CNC(=O)c1sc2ccccc2c1Cl`, 84% (inactive); under `CC(C)c1nn2c(=O)cc(COC(=O)c3ccccc3NC(=O)C3CCCCC3)nc2s1`, 90% (inactive). On to `CCOc1ccc(NC(=O)CSc2nc3nc(C)c(Cc4ccccc4)c(C)n3n2)cc1`, for which the survival is 89% (inactive). With `COc1cc(C)ccc1OCCSc1nnc(-c2ccc(C)cc2)o1` the figure was 55% (inactive); with `COC(=O)c1sc2cccc(F)c2c1S(=O)(=O)Nc1cc(C)c(Cl)cc1OC`, 89% (inactive).

For the compound `Cc1cc(C(=O)NCC(=O)O)c(C)o1`, the survival was 76% (inactive).

Consider `CCOC(=O)CSc1nc2cc(OC)c(OC)cc2c2nc(-c3ccccc3)nn12`, for which the survival is 59% (inactive). With `Cc1ccc(NC(=O)NCc2ccc3c(c2)CCN3C(=O)c2ccccc2)c(Cl)c1` the figure was 82% (inactive); with `CCCN1c2cccc3cccc(c23)S1(=O)=O`, 101% (inactive); with `COc1cc2c(cc1NC(=O)COc1cc(C)ccc1C)oc1ccccc12`, 79% (inactive). For `COc1ccc(CCCc2n[nH]c(=S)o2)c(C)c1`, the survival was 94% (inactive). With `CCOc1ccc(NC(=O)C2CCCN(S(=O)(=O)c3ccc(Br)s3)C2)cc1` (configuration not stated), the survival was 101% (inactive). Consider `Cc1ccc(C)c(Cn2c(C(C)NC(=O)c3ccccc3)nc3ccccc32)c1` (configuration not stated), for which the survival was 88% (inactive). For `Cc1ccc2cccc(NC(=O)COc3ccccc3[N+](=O)[O-])c2n1`, the survival is 75% (inactive). Regarding `Cc1ccc(C)c(CSc2nc3ncccc3[nH]2)c1`, the survival is 73% (inactive). In the case of `COc1ccc(C2CC(=O)c3c([nH]c(C(=O)OC4CCCC4)c3C)C2)cc1OC` (configuration not stated), the survival is 128% (inactive). With `CC(=O)c1cccc(NC(=O)CCS(=O)(=O)c2ccc(Br)s2)c1`, the survival was 43% (active). Consider `Cc1ccc(S(=O)(=O)N(CC(=O)NCCc2ccc(Cl)cc2)c2ccccc2C)cc1`, for which the survival was 49% (active). Consider `Cc1ccc(Cl)cc1NC(=O)CSC1=Nc2ccccc2C2=NC(Cc3ccccc3)C(=O)N12` (configuration not stated), for which the survival was 71% (inactive). Take `CC1=CCC(C(=O)Nc2nc3ccccc3s2)C(C(=O)O)C1` (configuration not stated): the survival is 49% (inactive). Turning to `COC(=O)c1cc2oc(C)cc2n1Cc1ccc(Br)cc1F`, the survival was 75% (inactive).

On to `O=C(Cc1ccccc1)Nc1c(C(=O)Nc2ccccc2F)oc2ccccc12`, for which the survival was 83% (inactive). Under `Cc1ccc(C(=O)N/C(=C\c2cn(S(=O)(=O)N(C)C)c3ccccc23)C(=O)NCCCn2ccnc2)cc1` stands 80% (inactive); under `Cc1ccccc1OCC(=O)Nc1ccc(-c2nc3cc(Cl)cc(Cl)c3o2)cc1`, 62% (inactive).

For the compound `Cc1ccc(NC(=O)Cn2cc(C(=O)C3CC3)c3ccccc32)c(C)c1`, the survival was 90% (inactive). As for `CCOc1ccc(NS(=O)(=O)c2ccc3[nH]cc(C(=O)NC4CCCC4)c(=O)c3c2)cc1`, the survival was 39% (active). With `O=C(Cn1c(=O)n(-c2ccccc2)c(=O)c2ccc(C(=O)NCc3ccc4c(c3)OCO4)cc21)Nc1ccc(F)cc1` the figure was 64% (inactive).
